High-throughput results: PubChem BioAssay, National Center for Advancing Translational Sciences (NCATS)
Cycloheximide cs = counter-screen hit for Shiga toxin inhibitors, cycloheximide; cell reporter, cycloheximide protein synthesis inhibition counterscreen; max response, %; 300,000 compounds, 12% hits; AID 2314; in the data active = max response mostly above about 13%, no sharp cut-off; inactive = mostly below about 14%; note: read at 38.3 µM for the half of the compounds with a filed dose; 0% is about no effect
FBPA Giardia inh = inhibitors of Giardia lamblia fructose-1,6-bisphosphate aldolase. A8B2U2. purified Giardia FBPA. Potency, µM (series often up to 59.6 µM), without a hit: at the highest dose activity, negative = inhibition, hits mostly inhibitors. 290,000 compounds, 0.71% hits; note: potency is the fitted concentration of half-maximal effect; % is set by controls: 0 for no effect and ±100 for the full control effect; nearly all actives have a fitted effect of over 55% in size
Target sequence (A8B2U2 whole entry, looked up): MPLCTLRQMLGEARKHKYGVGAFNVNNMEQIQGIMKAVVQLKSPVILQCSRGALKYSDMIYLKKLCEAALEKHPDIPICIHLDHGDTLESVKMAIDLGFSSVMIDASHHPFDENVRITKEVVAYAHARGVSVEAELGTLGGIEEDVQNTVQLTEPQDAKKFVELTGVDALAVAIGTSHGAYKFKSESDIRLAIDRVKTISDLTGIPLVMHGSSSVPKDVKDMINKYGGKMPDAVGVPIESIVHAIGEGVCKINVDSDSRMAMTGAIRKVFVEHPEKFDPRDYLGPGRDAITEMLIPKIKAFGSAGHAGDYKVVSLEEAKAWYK
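Giardia FBPA (40 nM reagent) was preincubated 10 min at RT with compound (up to 57.5 uM final), then substrate plus GAPDH/TPI/NAD/arsenate coupling system with diaphorase/resazurin was added; resorufin fluorescence (525/598 nm) was read after 20 min.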
LmPK inhibitor = blocks Leishmania mexicana pyruvate kinase activity; purified LmPK, Kinase-Glo ATP luminescence, 1 h; Potency, µM (doses to about 57.5 µM), for the others: at the highest dose activity change, negative = inhibition, usual class: inhibitors; Q27686; AID 1721; 290,000 compounds, 0.37% hits; note: potency is the fitted concentration of half-maximal effect; % is set by controls: 0 for no effect and ±100 for the full control effect
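Purified LmPK (0.1 nM) converted ADP (0.1 mM) to ATP with PEP (0.5 mM) in imidazole buffer pH 7.2 with KCl and MgCl2, 1 h at room temperature. ATP was read by Kinase-Glo luminescence; data normalized to uninhibited and no-enzyme controls.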
Shiga toxin inh = Shiga toxin inhibition | Vero cells, Shiga toxin protein synthesis inhibition reporter | inhibition, % at 38.7 µM | 290,000 compounds, 9.2% hits; in the data active = inhibition mostly above about 28%, no sharp cut-off; inactive = mostly below about 43%; note: 0% is about no effect
NS1 inh = blocks influenza NS1 protein function; Potency, µM (series often up to 46.1 µM), for inactives: top-dose activity, positive = more growth; 270,000 compounds, 0.4% hits; AID 2326; calls by dose curve; note: potency is the fitted concentration of half-maximal effect; actives are rising curves; nearly all actives have a fitted effect of over 50% in size
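S. cerevisiae expressing influenza A NS1, grown in glucose, washed, then diluted 1:100 into pH 6.0 -URA galactose medium with 23 nl compound. Growth recovery read as OD600; NS1-free strain serves as control.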
* marks the source's active call; other numbers are inactive results; ? = inconclusive; nt = no result shown; [ ] = another dose, or the depositor's remark. The list is not random: actives were taken first. Their share in the collection is about 14%. Unless noted, calls come from the whole dose curve; as a rule, active = well fitted curve in the direction sought with a large enough effect; inconclusive = small, poorly fitted or top-dose-only effect, or another doubt; inactive = no such curve, though single readings can be large; an effect the other way counts as inactive or inconclusive.

SMILES	Cycloheximide cs	FBPA Giardia inh	LmPK inhibitor	Shiga toxin inh	NS1 inh
Cc1ccc(S(=O)(=O)N/N=C/c2ccc(C#N)cc2)cc1	-3.1	-20.1%	-2.6%	14.2	5.5%
Cc1ccc(-c2csc(NC(=O)CN3CCOCC3)n2)cc1	0.6	-9.4%	-2.7%	10.8	7.0%
CCCCN1CSC(=S)N(Cc2ccccc2)C1	nt	nt	nt	nt	-33.9%
CN(C)c1ccc(NC(=O)Nc2ccc3snnc3c2)cc1	27.0*	-10.7%	-3.0%	45.5*	5.3%
CC(=O)c1ccc(OCc2cc(C(=O)NC(C)c3cnn(C)c3)no2)cc1 (stereo unspecified)	37.1*	-3.6%	6.1%	93.9*	-9.7%
Cc1cc(C(=O)N/N=C/c2cccc(OC(=O)c3ccco3)c2)n[nH]1	46.5*	-10.0%	6.7%	34.4	7.1%
O=C(Nc1ccc(CN2CCOCC2)cc1)c1ccc(Cl)cc1Cl	16.5*	12.4%	-1.1%	10.7	3.2%
COc1ccc(C(=O)c2c(C)oc3ccc(O)cc23)cc1	28.9*	-5.2%	2.9%	32.3*	-36.1%
O=C1c2ccccc2CN1C(CO)Cc1ccccc1 (stereo unspecified)	-2.0	-0.8%	-5.0%	-4.0	-0.1%
Cc1c(C)n(Cc2ccccc2)c2ncnc(Cl)c12	6.5	-4.1%	3.2%	1.0	-13.4%
O=C(Cc1ccccc1)Nc1ccc(CN2CCOCC2)cc1	30.5*	1.8%	2.2%	80.8*	-8.0%
CC(CCc1ccccc1)NS(=O)(=O)c1ccccc1F (stereo unspecified)	-6.6	6.9%	-4.0%	-8.5	-31.3%
CC(=O)Nc1ccc(S(=O)(=O)Nc2cccc(-c3csc(C)n3)c2)cc1	-2.5	4.9%	-3.5%	8.4	-0.9%
Cc1sc2ncnc(Sc3ccccc3C(=O)Nc3ccc(Br)cc3)c2c1C	28.8*	-10.5%	0.7%	51.3*	?
CCCCn1c(N)c(N(CCOC)C(=O)c2ccc3c(c2)C(=O)N(c2cc(C)ccc2C)C3=O)c(=O)[nH]c1=O	-7.8	nt	4.2%	24.9	3.9%
CCCCN(C(=O)Cn1ncc(Cl)c(Cl)c1=O)c1c(N)n(CC(C)C)c(=O)[nH]c1=O	-1.9	6.7%	0.3%	-3.3	2.8%
O=C(Nc1ccccc1F)C(=O)c1cn(CC(=O)N2CCCCC2)c2ccccc12	32.7*	-0.5%	-2.5%	53.9*	nt
CCCCN(C)C(=O)C1CCCN(S(=O)(=O)c2ccc3c(c2)oc(=O)n3C)C1 (stereo unspecified)	0.1	11.5%	-2.0%	6.8	-1.9%
O=S(=O)(c1ccc2nc(Nc3ccccc3)ccc2c1)N1CCCCC1	13.9*	?	-1.2%	25.6	-15.0%
FC(F)(F)c1ccccc1-c1nc(NC2CCNCC2)c2ccccc2n1	nt	2.1%	nt	nt	nt
[N-]=[N+]=NC1CC(CO)OC1n1ccc(=O)[nH]c1=O (stereo unspecified)	10.5	nt	-8.6%	10.5	8.0%
Cc1ccc2nc(-c3cccc(-c4nc5ccc(C)cc5o4)n3)oc2c1	nt	nt	nt	nt	2.0%
Cc1ccc(/C=N/NC(=O)CSc2nc3ccccc3s2)o1	12.2*	-26.2%	-1.7%	25.5	14.1%
CCC(=O)N1CCCC(C(=O)c2ccc(-c3ccccc3)cc2)C1 (stereo unspecified)	13.1*	16.9%	5.8%	46.7	-27.1%
CCOC(=O)c1c(C)oc2c1c(CN1CCN(C(=O)OCC)CC1)c(O)c1ccccc12	70.7*	?	0.8%	104.0*	-43.1%
SMILES	Cycloheximide cs	FBPA Giardia inh	LmPK inhibitor	Shiga toxin inh	NS1 inh
CC1Cc2cc(/C(O)=C3/C(=O)C(=O)N(CCN4CCOCC4)C3c3cccc(O)c3)ccc2O1 (stereo unspecified)	62.3*	-0.1%	4.7%	91.3*	-28.6%
CCOc1ncccc1C(=O)NNC(=O)c1ccccc1-n1cccc1	-1.8	nt	-4.2%	46.3	5.8%
CCCCCn1c(=O)c2ccccc2n2c(CCl)nnc12	33.3*	-2.1%	-2.7%	34.6	-2.8%
COc1ccccc1CCn1c(=O)c(-c2ccccc2)nc2cncnc21	nt	-7.5%	nt	nt	nt
CCCn1c(O)c(N=Nc2ccc3ccccc3n2)c2ccccc21	30.3*	-0.3%	1.7%	41.5*	7.5%
COc1ccccc1C(=O)NC(=Nc1nc2ccccc2o1)NC(=O)c1ccccc1OC	16.9*	0.9%	5.3%	21.9*	-4.3%
Cc1ccc(-c2nnn(CCC(=O)N3CCCCC3C)n2)cc1 (stereo unspecified)	17.4*	7.8%	3.3%	72.5*	-52.5%
Nc1ccc2nc3c(=O)n(C4CCCCC4)c(=O)[nH]c3nc2c1	39.9*	?	1.2%	77.9*	7.0%
O=C(NC1=NCCS1)c1ccc(OCC2CCCO2)cc1 (stereo unspecified)	30.3*	-0.5%	0.1%	51.5*	-10.2%
CCOC(=O)c1ccc2nc(C)c(C)nc2c1	17.0	-0.4%	-18.2%	61.1*	5.3%
CCN1C(=O)[C@H]2[C@H]3[C@H](O)[C@H](O)C/C(=N/OC[C@@H](C)[C@H](OCc4ccccc4)C(C)C)[C@@H]3CC[C@@H]2C1=O	nt	-2.7%[12.9 µM]	nt	nt	nt
O=C(NCc1csc(-c2cccs2)n1)c1cccc(Cl)c1	14.3*	5.2%	3.7%	54.5	-42.3%
CN(C)Cc1c(C(=O)N/N=C/c2ccco2)nnn1-c1nonc1N	-5.7	-11.2%	-3.3%	9.5	1.3%
N#C[C@H]1CN[C@H](N)N[C@@H]1N	nt	nt	nt	nt	1.1%
CC(C)(C)NC(=S)NNC(=O)c1ccccc1Cl	10.1	16.8%	-8.1%	20.2	-5.7%
COC(=O)N1C(C)=Cc2ccccc2C1CC(C)=O (stereo unspecified)	nt	-4.6%	-1.4%[11.5 µM]	nt	nt
CN(C)C1(CN=Cc2cc(Cl)cc([N+](=O)[O-])c2O)CCCCC1	4.8	27.5%	-8.1%	-9.3	-44.1%
CC(C)(C)NC(=O)C(c1ccc(F)cc1)N(Cc1ccco1)C(=O)CCC(=O)Nc1nccs1 (stereo unspecified)	-2.2	-7.3%	5.8%	-11.0	-3.5%
C=CCN1C(=O)C(O)(CC(=O)c2ccc(N)cc2)c2ccccc21 (stereo unspecified)	-1.2	-0.4%	-3.1%	-4.0	-3.8%
COc1ccc(/C=C(/NC(=O)c2ccco2)C(=O)NCc2ccco2)cc1OC	-3.6	6.2%	-4.0%	-4.4	3.1%
S=c1ccss1	nt	-7.8%	nt	nt	nt
NC(=O)CC(NC(=O)Cc1ccc(Cl)cc1)c1ccc(NC2CCCCCCC2)c([N+](=O)[O-])c1 (stereo unspecified)	-3.2	2.6%	2.0%	-2.4	10.9%
O=C(Nc1cccc(S(=O)(=O)N2CCCC2)c1)c1ccc2ccccc2n1	5.3	-9.7%	-4.2%	-2.5	0.7%
O=S(=O)(c1cccc2nonc12)N1CCCCC1	-4.6	nt	-16.1%	-39.0	0.5%
Nc1nc(CSCCO)nc(Nc2ccccc2)n1	14.8	4.2%	-1.9%	7.4	-7.9%
Cc1ncc(CN2CCCC(C(=O)c3ccc(C(C)(C)C)cc3)C2)s1 (stereo unspecified)	9.9*	1.5%	5.8%	43.6	-4.2%
COCCCn1c2nc3ccccc3nc2c2c(=O)n(Cc3ccc(Cl)cc3)cnc21	-2.8	4.0%	5.5%	-14.3	-12.1%
